Compound activity from PubChem.
MARV entry inh: qHTS for inhibitors of binding or entry into cells for Marburg Virus; Marburg virus pseudotyped entry inhibition, cell reporter; Potency, µM (titrated, usually from 37.8 µM), hits mostly inhibitors; hit rate 1.8% among 300,000; calls by dose curve; tested in HEK293 cells
HCV inhibitor: qHTS Assay for Inhibitors of Hepatitis C Virus (HCV) | Huh7.5.1 HCVcc-Cre infection, luciferase reporter, 44 h | hit rate 3.4% among 340,000 | Potency, µM (doses to about 41.8 µM), most hits filed as inhibitors
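Luciferase read-out (15 sec integration) after a 15 min room-temperature substrate step quantifies HCVcc-Cre infection. Cells, 1,000 per well, had compound added 4 h post-plating, then virus at ~0.5 moi, and were cultured 44 h.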
HCMV antiviral: qHTS Assay for inhibitors of the human cytomegalovirus (HCMV); HFF cells, HCMV-luciferase reporter, 72 h; hits give low values; hit rate 4.5% among 410,000; activity change, negative = inhibition, % at 57.5 µM; in the data active = activity change below about -60%; inconclusive = no clear call, values can overlap the other calls; inactive = above about -39%
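Human foreskin fibroblasts infected with luciferase-reporter HCMV at MOI 1 PFU/cell, compounds at two doses. Luciferase measured 72 h post infection; normalized to buffer-only basal and Salinomycin (10uM) controls.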
FMDV antiviral: High Throughput Screening for Foot and Mouth Disease Virus Antivirals. FMDV antiviral cell-based qHTS. hit rate 1.2% among 410,000. Potency, µM (doses to about 57.9 µM), usual class: inhibitors; calls by dose curve; tested in HEK293T cells; also: read-out not given here; nearly all actives have a fitted effect of over 45% in size
LASV entry inh: qHTS for Inhibitors of binding or entry into cells for Lassa Virus; Lassa virus pseudotype entry inhibition, cell reporter; Potency, µM (top dose mostly 37.9 µM), most hits filed as inhibitors; hit rate 1.2% among 300,000; calls by dose curve; tested in HEK293 cells; also: nearly all actives have a fitted effect of over 50% in size
HeLa G2M arrest: Cell cycle validation with wells to cells screening paradigm; shares compounds with MARV entry inh; HeLa cell cycle G2/M arrest, Hoechst DNA content imaging; Potency, µM, usual class: inhibitors; hit rate 60% among 25; AID 2441, 2010
WI-38 tox: High Content Assay for Compounds that inhibit the Assembly of the Perinucleolar Compartment: WI-38 Cytotoxicity. shares compounds with MARV entry inh. 120 tested, under 10 active. WI-38 normal lung fibroblasts, ATPLite luminescence ATP viability, 24 h. Potency, µM (series often up to 46.1 µM), most hits filed as inhibitors
PNC inh conf: High Content Assay for Compounds that inhibit the Assembly of the Perinucleolar Compartment: Confirmation of PNC Inhibition | shares compounds with MARV entry inh | hit rate 50% among 120 | PC3M PTB-GFP, PNC prevalence imaging, 16 h | AID 2730, 2010 | Potency, µM (top dose mostly 46.1 µM), most hits filed as inhibitors
PC3M casp3-7: High Content Assay for Compounds that inhibit the Assembly of the Perinucleolar Compartment: PC3M Caspase 3/7 Activation | activity change, positive = activation, % at 46.1 µM | PC3M-GFP caspase 3/7 activation, luminescence, 24 h | 120 tested, under 10 active | shares compounds with MARV entry inh | AID 2731, 2010
Of the large screens only hits and unclear results are named; the others gave an inactive call (follow-up assays come after a bar, where shown); ! = not confirmed by another sample. Rows were chosen to be rich in hits. Some 7.9% of all compounds tested hit in one or more screens of this group. Unless noted, calls follow the shape of the dose curve; as a rule, active = well fitted curve in the direction sought with a large enough effect; inconclusive = small, poorly fitted or top-dose-only effect, or another doubt; inactive = no such curve, though single readings can be large; an effect the other way counts as inactive or inconclusive.

CC(=O)c1ccc(-n2c(SCC(=O)c3c[nH]c4ccccc34)nc3ccccc3c2=O)cc1	HCV inhibitor inconclusive, HCMV antiviral -88.2 (no result: LASV entry inh) | WI-38 tox inactive | PNC inh conf inactive | PC3M casp3-7 inactive
CC(C)(O)C1CC[C@@](C)([C@@H]2CC[C@]3(C)[C@H]2[C@H](O)CC2[C@@]4(C)CCC(O)C(C)(C)C4C(OC4OC(CO)C(O)C(O)C4O[C@@H]4OCC(O)C(O)C4O)C[C@]23C)O1 (stereo partly specified)	none (no result: MARV entry inh, LASV entry inh)
COC(=O)c1sc2ccccc2c1NC(=O)c1ccc(S(=O)(=O)N2CC(C)CC(C)C2)cc1 (stereo unspecified)	HCMV antiviral inconclusive
COC[C@@H](OC(C)=O)[C@H]1OCc2ccccc2[C@H]1C=Cc1ccccc1	none (no result: HCV inhibitor, HCMV antiviral, FMDV antiviral, LASV entry inh)
CC(C)CCNC(=O)C(=O)Nc1cc2c3c(c1)CC(=O)N3CCC2	none (no result: MARV entry inh, LASV entry inh)
CCN1C(=O)[C@H]2[C@H]3[C@H](O)[C@H](O)C/C(=N/OC[C@@H](C)[C@H](OCc4ccccc4)C(C)C)[C@@H]3CC[C@@H]2C1=O	none (no result: HCV inhibitor, HCMV antiviral, FMDV antiviral, LASV entry inh)
O=c1[nH]c(=O)n([C@H]2C[C@H](O)[C@@H](CO)O2)cc1Br	none | HeLa G2M arrest inconclusive
CCC(=NCc1cc(OC)cc(OC)c1)c1c(O)n(C)c(=O)n(C)c1=O	MARV entry inh 20.6µM, HCV inhibitor 6.31µM, HCMV antiviral -89.9, FMDV antiviral inconclusive, LASV entry inh inconclusive | WI-38 tox inactive | PNC inh conf inconclusive | PC3M casp3-7 inactive
Cc1cc(N2CCN(C)CC2)nc(-c2ccccc2O)n1	HCV inhibitor inconclusive (no result: MARV entry inh, LASV entry inh)
CCN1C(=O)[C@H]2[C@@H](c3ccc(C(F)(F)F)cc3)N[C@]3(CCCN(Cc4ccc(C(F)(F)F)cc4)C3=O)[C@H]2C1=O	none (no result: MARV entry inh, HCV inhibitor, LASV entry inh)
CCC(C)NC(=O)C1(O)c2ccccc2NC(=O)N1c1ccc(C)c(C)c1 (stereo unspecified)	none (no result: MARV entry inh, LASV entry inh)
Cc1noc(C)c1C(=O)N1CCC2(CCCN(C(=O)Nc3ccccc3)C2)CC1	none (no result: MARV entry inh, HCV inhibitor, HCMV antiviral, LASV entry inh)
CC(OC(=O)c1ccc(Cl)c(S(=O)(=O)N2CCOCC2)c1)C(=O)NC1CCCCC1C (stereo unspecified)	FMDV antiviral inconclusive, LASV entry inh inconclusive
COc1cccc(CCNc2ncnc3sc(C(=O)N4CCN(C)CC4)c(C)c23)c1	none (no result: MARV entry inh, HCV inhibitor, HCMV antiviral, LASV entry inh)
Cc1ccc(S(=O)(=O)N2CCC(C(=O)NCc3ccccc3CN3CCCC3)CC2)cc1C	MARV entry inh inconclusive, HCV inhibitor inconclusive
CN1c2ccccc2C(C)(C)C12CC(c1ccc(Cl)c(S(=O)(=O)N3CCCC3)c1)=NO2 (stereo unspecified)	none (no result: HCMV antiviral, FMDV antiviral) | WI-38 tox inactive | PNC inh conf 4µM | PC3M casp3-7 inactive
COc1ccc2nc3sc(C(=O)NCCCN4CCc5ccccc5C4)cc3cc2c1	MARV entry inh inconclusive, HCV inhibitor 10µM, LASV entry inh inconclusive | WI-38 tox inconclusive | PNC inh conf inactive | PC3M casp3-7 inactive
O=C(Nc1cccnc1)c1cccs1	MARV entry inh inconclusive, HCV inhibitor inconclusive, HCMV antiviral inconclusive, LASV entry inh inconclusive | WI-38 tox inactive | PNC inh conf 8.9µM | PC3M casp3-7 inactive
Cc1c(NC(=O)CSc2nnc3c4ccccc4n(CCc4ccccc4)c3n2)c(=O)n(-c2ccccc2)n1C	MARV entry inh inconclusive, HCV inhibitor inconclusive, HCMV antiviral -85.1, FMDV antiviral inconclusive, LASV entry inh 0.631µM | WI-38 tox inactive | PNC inh conf 8.91µM | PC3M casp3-7 inactive
CC(=O)N(C)C1=C(N2CCOCC2)C(=O)c2ccccc2C1=O	MARV entry inh 1.5µM, HCV inhibitor 0.56µM, FMDV antiviral 2.5µM, LASV entry inh 0.58µM (no result: HCMV antiviral) | WI-38 tox inconclusive | PNC inh conf inconclusive | PC3M casp3-7 inconclusive
Cc1cccc(NC2=C/C(=N/S(=O)(=O)c3cccs3)c3ccccc3C2=O)c1	MARV entry inh inconclusive, HCV inhibitor 2.82µM, FMDV antiviral inconclusive, LASV entry inh 3.16µM | WI-38 tox inconclusive | PNC inh conf 14.1µM | PC3M casp3-7 inconclusive
O=S(=O)(O)c1cc(OS(=O)(=O)c2ccccc2)cc2ccccc12	none (no result: MARV entry inh, LASV entry inh)
COC(=O)Nc1nc2ccc(C(=O)c3cccs3)cc2[nH]1	MARV entry inh 0.16µM!, HCMV antiviral -75, LASV entry inh inconclusive | HeLa G2M arrest 0.071
CC1CN(CC(O)COc2ccc(C(C)C)cc2)CC(C)O1 (stereo unspecified)	HCV inhibitor inconclusive
CCOC(=O)c1c(NC(=O)c2c(-c3ccccc3)noc2C)sc(C)c1-c1ccccc1	MARV entry inh 0.126µM, HCV inhibitor 7.08µM, HCMV antiviral -102.2, FMDV antiviral inconclusive, LASV entry inh inconclusive | WI-38 tox inactive | PNC inh conf 1.58µM | PC3M casp3-7 inactive
CSc1ccc(/C=C/C(=O)c2ccc(NC(C)=O)cc2)cc1	none
O=C1C(=O)c2ccc(-c3ccccc3)cc2-c2ccccc21	MARV entry inh 5.8µM, HCV inhibitor 4.5µM, HCMV antiviral -99, FMDV antiviral 14µM, LASV entry inh inconclusive | WI-38 tox inconclusive | PNC inh conf 22µM | PC3M casp3-7 inconclusive
COc1cccc(C(=O)N(Cc2cc3ccc(C)cc3nc2N(C)C)C2CC2)c1OC	none (no result: MARV entry inh, HCV inhibitor, HCMV antiviral, LASV entry inh)
COc1ccc(/C=C/C(=O)OCC(=O)Nc2ccc(Cl)c(S(=O)(=O)N(C)C)c2)cc1OC	FMDV antiviral inconclusive | WI-38 tox inactive | PNC inh conf inactive | PC3M casp3-7 inactive
COc1ccc(-c2nc(NC(=O)c3n[nH]c(=O)c4ccccc34)sc2C)cc1	MARV entry inh 0.794µM, HCV inhibitor inconclusive, HCMV antiviral -60.4, LASV entry inh 1.03µM | WI-38 tox inactive | PNC inh conf 3.98µM | PC3M casp3-7 inactive
O=C1C(=Cc2cccs2)C(=O)c2ccccc21	none | WI-38 tox inactive | PNC inh conf inactive | PC3M casp3-7 inactive
CCN(CC)C(=S)SSC(=S)N(CC)CC	MARV entry inh 3.55µM, LASV entry inh 2.91µM (no result: HCV inhibitor) | WI-38 tox inconclusive | PNC inh conf inconclusive | PC3M casp3-7 inactive
CN(C)c1ccc(CNC(=O)CN2C(=O)c3cccnc3Oc3ccc(Cl)cc32)cc1	none (no result: MARV entry inh, HCV inhibitor)
CCSc1ncc(Cl)c(C(=O)Nc2ccc(S(=O)(=O)Nc3ncccn3)cc2)n1	none
